# Data as given in PubChem BioAssay (Tox21).
# “And” between values parts separate entries of the source, which are not always exact repeats. Equal entries are not always repeated. Results filed as inconclusive are left out. Entries that show only a call come without a potency. A number with no mark means an inactive call. The source made the active and inactive calls. The call rests on the fitted dose curve; in most records, active means well fitted inhibition curve with a large enough effect in the repeat runs; inconclusive means weak or mixed curves; inactive means flat fitted curve, though single readings scatter.
# Assay: qHTS assay to identify small molecule HDAC inhibitors (AID 1259364);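 further: wild-type HCT-116 cells with endogenous class I/II HDAC activity; nearly all actives have a fitted effect of over 45% in size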; on activity change, negative = inhibition: top concentration of the series differs between compounds
# Conditions: HCT-116 HDAC-Glo I/II luminescence, 2 h; series mostly up to 92.4 µM
# Summary of the method: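 Read-out: luminescence of HDAC-Glo I/II reagent, 30 min RT, reflecting class I/II deacetylase activity in whole HCT-116 cells pre-exposed 2 h to DMSO-dissolved compounds.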
# Potency means the concentration at half of the fitted maximal effect.
SMILES,Potency,"activity change, negative = inhibition"
CCCCCCCCSCCO,inactive,
CC(C)(C)C(=O)C(Oc1ccc(Cl)cc1)n1ccnc1 (centres undefined),inactive,
Cc1oncc1C(=O)Nc1ccc(C(F)(F)F)cc1,2.43 µM (active) and 1.88 µM (active),
CC1(C)C2=CCCC(C)(C)[C@]23CC[C@H]1C3,inactive,
COC(=O)[C@@H]1CC2=CC(=O)CC[C@]2(C)[C@@]23O[C@@H]2C[C@@]2(C)[C@@H](CC[C@@]24CCC(=O)O4)[C@H]13,inactive,
CCC(C(=O)OCCOCCN(CC)CC)c1ccccc1 (centres undefined),inactive,
C[Si]1(C)O[Si](C)(C)O[Si](C)(C)O1,inactive,
CN1C(=O)CC(C)(c2ccccc2)C1=O (centres undefined),inactive,
CN1CCN(c2c(F)cc3c(=O)c(C(=O)O)cn4c3c2OCN4C)CC1,,8.76% [at 19 µM]
Cc1cc(O)c(C(C)C)cc1Cl,inactive,
CCOc1cc(N)c(Cl)cc1C(=O)NCC1CN(Cc2ccc(F)cc2)CCO1 (centres undefined),inactive,
CC1=NN(c2ccc(C(=O)O)cc2)C(=O)C1,inactive,
CC(=O)Oc1ccc(C(=C2CCCCC2)c2ccc(OC(C)=O)cc2)cc1,inactive,
Cc1ccc(Nc2nccc(N(C)c3ccc4c(C)n(C)nc4c3)n2)cc1S(N)(=O)=O,inactive,
COc1cc2[nH]c(=O)[nH]c(=O)c2cc1OC,inactive,
CC(=O)[C@H]1CC[C@H]2[C@@H]3C=CC4=CC(=O)CC[C@@]4(C)[C@@H]3CC[C@]12C,inactive,
CCn1cc(C(=O)O)c(=O)c2cc(F)c(N3CCNCC3)nc21,inactive,
CC(CCc1ccc2c(c1)OCO2)NN (centres undefined),inactive,
CCCCC(=O)O[C@]1(C(=O)CO)CC[C@H]2[C@@H]3CCC4=CC(=O)CC[C@]4(C)[C@H]3[C@@H](O)C[C@@]21C,inactive,
